This excerpt belongs to a sample that is enriched for hits.
Cycloheximide cs – Cycloheximide Counterscreen for Small Molecule Inhibitors of Shiga Toxin | cell reporter, cycloheximide protein synthesis inhibition counterscreen | max response, % | actives 12% (n = 300,000); in the data active = max response mostly above about 13%, no sharp cut-off; inactive = mostly below about 14%; note: read at 38.3 µM for the half of the compounds with a filed dose; 0% is about no effect
Shiga inhibitor – A qHTS for Small Molecule Inhibitors of Shiga Toxin | Vero cells, Shiga toxin protein synthesis inhibition reporter | inhibition, % at 38.7 µM | actives 9.2% (n = 290,000); in the data active = inhibition mostly above about 28%, no sharp cut-off; inactive = mostly below about 43%; note: 0% is about no effect
LASV entry inh – qHTS for Inhibitors of binding or entry into cells for Lassa Virus; Lassa virus pseudotype entry inhibition, cell reporter; actives 1.2% (n = 300,000); Potency, µM (doses to about 37.9 µM), inactives show top-dose activity change, negative = inhibition, hits mostly inhibitors; calls by dose curve; tested in HEK293 cells; note: potency is the fitted concentration of half-maximal effect; % is set by controls: 0 for no effect and ±100 for the full control effect; nearly all actives have a fitted effect of over 50% in size
AMA1-RON2 inh – qHTS for Inhibitors of AMA1-RON; Towards Development of Antimalarial Drug Lead: Primary Screen; Plasmodium falciparum AMA1 (3D7) - RON2 peptide interaction; AlphaScreen AMA1-biotinylated RON2 peptide binding; Potency, µM (series often up to 58.2 µM), for the others: at the top dose activity change, negative = inhibition, most hits filed as inhibitors; actives 0.2% (n = 360,000); AID 720542, 2013; active = well fitted inhibition curve with a large enough effect; inconclusive = small, poorly fitted or top-dose-only effect; inactive = no such curve, though single readings can be large or run the other way;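 note: potency is the fitted concentration of half-maximal effect; 0% = vehicle wells and -100% = peptide control; nearly all actives have a fitted effect of over 45% in size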
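AMA1 (3D7) with his tag at 25 nM final met compounds first, then biotinylated RON2 peptide at 25 nM; detection used donor plus acceptor beads, 10 µg/mL apiece, read by AlphaScreen after 30 min at room temperature.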
Marburg entry inh – qHTS for inhibitors of binding or entry into cells for Marburg Virus; Potency, µM (top dose mostly 37.8 µM), for the others: top-dose activity change, negative = inhibition, hits mostly inhibitors; actives 1.8% (n = 300,000); Marburg virus pseudotyped entry inhibition, cell reporter; AID 540276, 2011; calls by dose curve; tested in HEK293 cells; note: potency is the fitted concentration of half-maximal effect; % is set by controls: 0 for no effect and ±100 for the full control effect
The depositor's hits bear a star; ? = inconclusive; · = no result given; [ ] = dose if it differs, or a comment.

SMILES	Cycloheximide cs	Shiga inhibitor	LASV entry inh	AMA1-RON2 inh	Marburg entry inh
Cc1ccccc1C(=O)NNC(=O)c1ccc(F)cc1	20*	62	2%	2%	17%
Cc1cc(C)n2nc(N)c(N=Nc3ccccc3)c2n1	25	58	-11%[46.1 µM]	-8%	?
O=C(N=Nc1c(O)[nH]c2ccccc12)c1cccc(S(=O)(=O)N2CCCCC2)c1	12*	63*	12%	1%	19%
CC(C)c1ccc2c(c1)C1Cc3ccccc3C1N2 (stereo not drawn)	56*	42*	?	-14%	?
O=C(Nc1nc(-c2ccccc2)cs1)c1ccco1	89*	122*	-1%[46.1 µM]	-11%	-1%[46.1 µM]
COc1ccccc1Nc1nnc(SCC2CCCCO2)s1 (stereo not drawn)	26*	51	·	-8%	7.1µM*
C/C(CC(=O)Nc1ccc2c(c1)OCCO2)=N\NC(=O)c1ccccc1Cl	20*	76	-13%	57%	19%[46.1 µM]
O=C(NC(=S)Nc1nc2c(ccc3ccccc32)s1)c1cccs1	-3	-1	11%	-5%[2.32 µM]	-9%
NC(=S)NN=C1C=CCCC1	·	·	-3%	60%	7%
COc1cccc2cc(CC(=O)c3ccccc3)c(=O)oc12	18	44*	·	-7%	·
CCn1c2ccccc2c2cc(NC(=O)c3cccc(OC)c3)ccc21	20*	95*	?	-2%	?
N=C1C(c2nc(-c3ccc(Cl)cc3)cs2)=C(O)CN1NC(=O)c1ccc(O)cc1	23*	25	·	19%	·
CCNC(=S)Nc1ccc(OCC)cc1	-1	17	1%	-4%	12%
COc1nc(-c2ccccc2)ccc1-c1noc(-c2ccco2)n1	34*	71*	-1%	0%	4%[46.1 µM]
Cc1cc(C)nc(N2CCCC(CCC(=O)NCc3ccc(F)c(F)c3)C2)n1 (stereo not drawn)	-2	30	·	23%	-23%[46.1 µM]
CCOCC(=O)Nc1nc2ccccc2s1	48*	125*	?	-1%	5%
O=C(N/N=C/C=C/c1ccccc1)c1cccc(Br)c1	9	25	17%	63%	?
CCc1cccc(C)c1NC(=O)CSc1nc2ccccc2nc1Cc1ccccc1	·	·	0%[46.1 µM]	·	·
CC(C)CC(=O)Nc1ccc2c(c1)OCO2	19	30	?	-9%	?
O=C(Cc1ccccc1Cl)Nc1cccnc1	11	-16	14%[46.1 µM]	-1%	13%[46.1 µM]
CCOc1ccc(CCNC(=O)c2cc3sccc3n2C)cc1OCC	1	10	-26%	-16%	7.1µM*
Cc1[nH]nc(SCC(=O)N2CCCC2)c1[N+](=O)[O-]	0	21	·	4%	·
Nc1c(C(=O)Nc2ccc(F)cc2)sc(=S)n1-c1ccccc1F	29*	60*	?	2%	?
COC(=O)c1nnn(-c2cccc(C)c2)c1N	·	·	4%[46.1 µM]	·	-15%[46.1 µM]
O=C(CSc1nnc(-c2ccc(Cl)cc2)n1Cc1ccco1)Nc1ccc2c(c1)OCCO2	11	4	-14%	-29%	?
SMILES	Cycloheximide cs	Shiga inhibitor	LASV entry inh	AMA1-RON2 inh	Marburg entry inh
Oc1ccccc1/C=N/Nc1ccnc(SCc2ccccc2)n1	24*	30	2%	65%	-1%
COCC(=O)Nc1nc(-c2ccc(C)cc2)c(C)s1	13*	35*	22%	1%	3%
C=CCn1cccc(C(=O)Nc2ccc(C)c(Cl)c2)c1=O	13	23	?	16%	11%
CC1(C)Cc2nc3sc4c(N(CCO)CCO)nnnc4c3cc2CO1	29*	78*	9%[46.1 µM]	-11%	12%[46.1 µM]
Cc1ccc(CC(=O)O/N=C(\N)c2cccc([N+](=O)[O-])c2)cc1	15*	-3	-4%	-4%	-2%
O=C(Nc1ccc(OC(F)(F)F)cc1)c1cnc2n(c1=O)CCS2	16*	21	·	2%	·
C/C(=N\NC(=O)c1ccc(Cl)cc1)c1cccnc1	29*	44	?	5%	-20%[46.1 µM]
CCCC(C)C(=O)Nc1ccc2c(c1)OCCO2 (stereo not drawn)	50*	86*	0%	4%	25%
CCOc1cc(/C=N\NC(=O)c2ccc(NC(=O)C(C)(C)C)cc2)ccc1OC(=O)c1ccc(C)cc1	-3	-8	?	0%	34%
O=C(c1cc2ccccc2oc1=O)N(Cc1cccs1)Cc1ccccc1Cl	45*	60*	?	-25%	-1%
COC(=O)NNC(=O)/C=C/c1ccccc1	-4	-7	3%	36%	?
